Measurements from publication PMC13083723 (Patterns, 2026).
Out of some 5,400 compounds screened, about 190 (3.5%) showed an effect of 50% or more. Many of the other results were omitted from the sample, so strong results are more common in it than they were.

The compounds below were run on Vero-E6 (assay: primary screen, phospholipidosis by LipidTOX staining; higher = more effect of the substance). Conditions: 10 µM.
Procedure: To measure drug-induced PLD in Vero-E6 cells, we used the HCS LipidTOX Red Phospholipidosis Detection Reagent (Invitrogen, #H34351), which is non-toxic to cell growth and remains well retained after aldehyde fixation. In this setup, compounds (at 10 μM concentration) and controls (amiodarone: 10 μM concentration; DMSO: 0.1 v/v %) were added to clear-bottom, 384-well plates (PhenoPlate 384-well, black, optically clear flat bottom, tissue-culture treated, Revvity #6057302) using the Echo Liquid Handler (Labcyte).

Going from `CCCOC(C(=O)OC1CCN(C)CC1)(c1ccccc1)c1ccccc1` to `CN1C[C@H](CNC(=O)OCc2ccccc2)C[C@@H]2c3cccc4c3c(cn4C)C[C@H]21`, the result_ITMP falls from 63.8% to 61.8%.

First: C[C@H]1CCC/C=C/[C@@H]2C[C@H](O)C[C@H]2[C@H](O)/C=C/C(=O)O1
Second: C=CC[C@]1(O)CC[C@H]2[C@@H]3CCC4=CCCC[C@@H]4[C@H]3CC[C@@]21C
The result_ITMP of the first is lower: -2.38% for the first, 0.46% for the second.

First: COC(=O)C[C@](O)(CCC(C)(C)O)C(=O)O[C@@H]1C(OC)=C[C@]23CCCN2CCc2cc4c(cc2[C@H]13)OCO4
Second: COc1cc2c(cc1OC)[C@@]13CCN4CC5=CCO[C@H]6CC(=O)N2[C@H]1[C@H]6[C@H]5C[C@H]43
The result_ITMP of the first is lower: -10.1% for the first, 1.12% for the second.

Compared with `C#C[C@]1(O)CC[C@H]2[C@@H]3CCC4=CC(=O)CC[C@]4(C)[C@H]3CC[C@@]21C`, `C[N@+]1(CC2CC2)CC[C@]23c4c5ccc(O)c4O[C@H]2C(=O)CC[C@@]3(O)[C@H]1C5` is higher in result_ITMP: -7.32% for the first, 0.23% for the second.

Compared with `CN1[C@@H]2CC[C@H]1C[C@@H](OC(=O)c1cc(Cl)cc(Cl)c1)C2`, `CN(CCc1ccc(Cl)c(Cl)c1)CCN1CCCC1` is higher in result_ITMP: 9.65% for the first, 51.3% for the second.

First: CCN1C[C@]2(COC(=O)c3ccccc3N3C(=O)C[C@H](C)C3=O)CC[C@H](OC)[C@@]34[C@@H]5C[C@H]6[C@H](OC)[C@@H]5[C@](O)(C[C@@H]6OC)[C@@](O)([C@@H](OC)[C@H]23)[C@@H]14
Second: Oc1ccc2c3c1O[C@H]1c4[nH]c5ccccc5c4C[C@@]4(O)[C@@H](C2)N(CC2CC2)CC[C@]314
The result_ITMP of the first is lower: 0.37% for the first, 37.4% for the second.

First: CC(=O)OC[C@]12CCC(C)=C[C@H]1O[C@@H]1[C@H](O)[C@@H](OC(C)=O)[C@@]2(C)[C@]12CO2
Second: C[C@@H]1CN([C@H]2CC[C@](C#N)(c3ccc(F)cc3)CC2)CC[C@]1(C(=O)O)c1ccccc1
The result_ITMP of the first is lower: -25.8% for the first, -9.01% for the second.

`Cc1onc(O)c1C[C@H](N)C(=O)O` [R4A_0004356_001 / SPE_K92493880] was tested, and the result_ITMP was -0.72%.
